Measurements from PubChem BioAssay (Tox21).
Several values for one entry are separate records, joined by “and”; a condition that tells them apart may be missing. Equal entries are not always repeated. Results filed as inconclusive are left out. Activity calls are given as the source filed them. Unless noted, the call rests on the fitted dose curve; in most records, active means well fitted curve in the direction sought with a large enough effect in the repeat runs; inconclusive means weak or mixed curves; inactive means no such curve, though single readings can be large; an effect the other way counts as inactive or inconclusive.

Experiments:
[1] = biological target: Thyrotropin receptor (Homo sapiens) (UniProt P16473); assay: qHTS assay to identify small molecule agonists of the thyroid stimulating hormone receptor (TSHR) signaling pathway (AID 1224843; calls by dose curve; further: nearly all actives have a fitted effect of over 45% in size)
How it was run: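 HEK293/TSHR, 800 cells/well; cpd 30 min RT; add cAMP-d2 + anti-cAMP-cryptate, 1 h RT; fluorescence read on plate reader. 15-pt titration, n=3.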

[2] = qHTS assay to identify small molecule agonists of the hypoxia (HIF-1) signaling pathway - cell viability counter screen (AID 1224844; calls by dose curve; further: nearly all actives have a fitted effect of over 50% in size; further: potency means the concentration at half of the fitted maximal effect)
How it was run: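 Cytotoxicity was measured in parallel with the HRE-driven beta-lactamase readout: after 17 hrs of compound exposure at 37C, HRE-bla ME-180 cells received CellTiter-Glo and luminescence was recorded 30 min later.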

[3] = qHTS assay to identify small molecule agonists of H2AX (AID 1224845; active means well fitted activation curve with a large enough effect in the signal ratio in the repeat runs, not every such curve was filed as active; the % refers to the signal ratio)
How it was run: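 Wild-type CHO-K1 cells, plated overnight, exposed 3hr at 37C to 15 concentrations (0.76% DMSO final). Lysed, then HTRF anti-pH2AX (S139) cryptate and anti-H2AX-d2 antibodies, 24 hr room temperature; 665/620 nm emission read.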

[4] = qHTS assay to identify small molecule agonists of H2AX - cell viability counter screen (AID 1224847; calls by dose curve; further: nearly all actives have a fitted effect of over 30% in size; further: potency means the concentration at half of the fitted maximal effect; on activity change, negative = cytotoxicity: top concentration of the series differs between compounds)
How it was run: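 For this counter screen, overnight-attached CHO-K1 cells received test compounds (15 concentrations, 0.76% DMSO final); 3 hr later at 37C, CellTiter-Glo reagent was added and luminescence recorded after 30 min at room temperature.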

[5] = qHTS RealTime-Glo MT Cell Viability Assay in HepG2 cells - 24 hour (AID 1224867); further: nearly all actives have a fitted effect of over 50% in size
How it was run: (§1)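 Luminescence read-out: viable HepG2 cells reduce a prosubstrate to a NanoLuc substrate, giving a signal proportional to live cell number. Reads taken at 0, 8, 16, 24, 32 and 40 h of compound exposure at 37 C.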

[6] = qHTS RealTime-Glo MT Cell Viability Assay in HEK293 cells - 32 hour (AID 1224868); further: nearly all actives have a fitted effect of over 50% in size; further: potency means the concentration at half of the fitted maximal effect; on activity change, negative = cytotoxic: top concentration of the series differs between compounds
How it was run: (§2)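 Nonlytic real-time viability readout: viable cells convert prosubstrate to NanoLuc substrate, giving luminescence proportional to live cell number. HEK293, 600 cells/well, compound added after 5 h, continuous culture at 37 C.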

[7] = A CellTox Green Cytotoxicity Assay to monitor cytotoxicity in HEK293 cells - 0 hour (AID 1224869); further: nearly all actives have a fitted effect of over 50% in size; further: potency means the concentration at half of the fitted maximal effect
How it was run: (§3)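 Cells (HEK293, 600/well) and dye reagent are dispensed together. After 5 h at 37 C, 23 nL compound is pinned in. Plates stay at 37 C for 40 h with fluorescence read at 0h, 8h, 16h, 24h, 32h and 40h.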

[8] = qHTS RealTime-Glo MT Cell Viability Assay in HepG2 cells - 40 hour (AID 1224870); further: nearly all actives have a fitted effect of over 50% in size; further: potency means the concentration at half of the fitted maximal effect
How it was run: (§4)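 HepG2 cells (600/well) mixed with RealTime-Glo MT reagent, settled 5 h at 37 C/5% CO2 before compound addition. Nonlytic NanoLuc luminescence from viable-cell prosubstrate reduction read repeatedly during 40 h treatment at 37 C.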

[9] = A CellTox Green Cytotoxicity Assay to monitor cytotoxicity in HEK293 cells - 40 hour (AID 1224871); further: nearly all actives have a fitted effect of over 45% in size; further: potency means the concentration at half of the fitted maximal effect
How it was run: as §3

[10] = qHTS RealTime-Glo MT Cell Viability Assay in HEK293 cells - 16 hour (AID 1224872); further: nearly all actives have a fitted effect of over 50% in size; further: potency means the concentration at half of the fitted maximal effect; on activity change, negative = cytotoxicity: top concentration of the series differs between compounds
How it was run: as §2

[11] = qHTS RealTime-Glo MT Cell Viability Assay in HepG2 cells - 8 hour (AID 1224873); further: nearly all actives have a fitted effect of over 55% in size
How it was run: as §4

[12] = qHTS RealTime-Glo MT Cell Viability Assay in HEK293 cells - 40 hour (AID 1224874); conditions: RealTime-Glo luminescence; max response: active compounds read low; further: nearly all actives have a fitted effect of over 50% in size; further: potency means the concentration at half of the fitted maximal effect
How it was run: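 Real-time viability in HEK293: signal arises when living cells convert a prosubstrate for NanoLuc in the medium, so luminescence tracks viable cell number. Compound (23 nL, DMSO) added 5 h post-seeding; kinetic reads at 0–40 h, 37 C.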

[13] = A CellTox Green Cytotoxicity Assay to monitor cytotoxicity in HEK293 cells - 24 hour (AID 1224875); further: nearly all actives have a fitted effect of over 45% in size; further: potency means the concentration at half of the fitted maximal effect
How it was run: as §3

[14] = A CellTox Green Cytotoxicity Assay to monitor cytotoxicity in HepG2 cells - 16 hour (AID 1224876); further: nearly all actives have a fitted effect of over 45% in size; further: potency means the concentration at half of the fitted maximal effect
How it was run: (§5)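 Cells and non-lytic dye reagent are dispensed together (600 HepG2 cells/well) and incubated 5 h before DMSO compound transfer. Kinetic fluorescence is then recorded in the same wells during 40 h at 37 C.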

[15] = qHTS RealTime-Glo MT Cell Viability Assay in HepG2 cells - 32 hour (AID 1224877); further: nearly all actives have a fitted effect of over 55% in size; further: potency means the concentration at half of the fitted maximal effect
How it was run: as §1

[16] = A CellTox Green Cytotoxicity Assay to monitor cytotoxicity in HepG2 cells - 24 hour (AID 1224878); further: nearly all actives have a fitted effect of over 45% in size; further: potency means the concentration at half of the fitted maximal effect
How it was run: as §5

[17] = A CellTox Green Cytotoxicity Assay to monitor cytotoxicity in HepG2 cells - 40 hour (AID 1224879); further: nearly all actives have a fitted effect of over 40% in size; further: potency means the concentration at half of the fitted maximal effect
How it was run: as §5

[18] = qHTS assay to identify small molecule agonists of the hypoxia (HIF-1) signaling pathway (AID 1224846; active means well fitted activation curve with a large enough effect in the signal ratio in the repeat runs, not every such curve was filed as active; the % refers to the signal ratio)
How it was run: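 Compounds from the Tox21 10K library, dissolved in DMSO, are tested for induction of a hypoxia response element–controlled beta-lactamase reporter in ME-180 cells. Exposure lasts 17 hrs at 37C after a 5 hr settling period, followed by CCF4-AM FRET substrate.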

[19] = qHTS assay to identify small molecule antagonists of the estrogen related receptor (ERR) signaling pathway from Tox21 library (AID 1224848); further: nearly all actives have a fitted effect of over 50% in size; further: potency means the concentration at half of the fitted maximal effect
How it was run: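 Compounds dissolved in DMSO are pin-transferred onto ERR reporter cells (2,000 per well) that have settled for 6 h at 37 C. Plates then incubate 18 h at 37 C before ONE-Glo luciferase reagent and a luminescence read 30 min later.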

[20] = qHTS assay to identify small molecule agonists of the estrogen related receptor (ERR) signaling pathway from Tox21 library (AID 1224849; calls by dose curve; further: nearly all actives have a fitted effect of over 15% in size); conditions: ERR reporter cell line, ONE-Glo luciferase, 18 h; at 92.4 µM (top of the series) unless noted
How it was run: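 Cells carrying the ERR reporter were plated and allowed to settle for 6 h, exposed to library compounds for 18 h at 37 C, then lysed with ONE-Glo and luminescence measured.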
On the % scale 0 is the no-effect control and ±100 the full control effect.

Thyrotropin receptor (Homo sapiens), sequence (P16473 whole entry, looked up): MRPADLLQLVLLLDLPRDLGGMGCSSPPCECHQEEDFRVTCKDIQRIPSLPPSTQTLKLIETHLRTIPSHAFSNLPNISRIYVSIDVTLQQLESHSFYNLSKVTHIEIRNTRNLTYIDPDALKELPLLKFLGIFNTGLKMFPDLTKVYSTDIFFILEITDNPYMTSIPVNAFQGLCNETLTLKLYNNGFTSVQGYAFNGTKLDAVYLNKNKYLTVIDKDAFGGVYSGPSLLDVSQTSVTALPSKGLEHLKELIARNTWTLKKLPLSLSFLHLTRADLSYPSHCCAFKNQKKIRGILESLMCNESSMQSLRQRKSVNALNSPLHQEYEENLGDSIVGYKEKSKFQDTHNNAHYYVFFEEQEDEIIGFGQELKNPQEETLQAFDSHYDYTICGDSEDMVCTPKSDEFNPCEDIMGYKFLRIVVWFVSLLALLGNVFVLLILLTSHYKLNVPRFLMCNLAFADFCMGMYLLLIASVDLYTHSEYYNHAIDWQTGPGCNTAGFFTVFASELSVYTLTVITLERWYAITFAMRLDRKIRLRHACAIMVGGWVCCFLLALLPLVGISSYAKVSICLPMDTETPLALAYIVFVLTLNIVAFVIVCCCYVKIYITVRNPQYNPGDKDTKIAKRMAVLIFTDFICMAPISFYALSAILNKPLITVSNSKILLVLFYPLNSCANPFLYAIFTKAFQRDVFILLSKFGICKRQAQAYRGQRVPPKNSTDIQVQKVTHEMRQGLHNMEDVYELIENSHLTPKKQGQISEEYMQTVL

CC(N)CN (configuration not stated)
inactive: Potency [1] | Potency [2] | Potency [3] | Potency [4] | Potency [5] | Potency [6] | Potency [7] | Potency [8] | Potency [9] | Potency [10] | Potency [11] | max response [12] 2.08% | Potency [13] | Potency [14] | Potency [15] | Potency [16] | Potency [17]

O=C(CCCN1CCN(c2ccc(F)cc2)CC1)NC1c2ccccc2CSc2ccccc21 (configuration not stated)
inactive: Potency [1] | Potency [2] | Potency [3] | outcome [18] | Potency [7] | Potency [13]
active: Potency [10] 19 µM | Potency [15] 23.9 µM | Potency [16] 23.9 µM | Potency [17] 23.9 µM

OCCSc1ccccc1
active: Potency [2] 21.9 µM
inactive: Potency [1] | Potency [3] | Potency [4] | Potency [5] | Potency [6] | Potency [7] | Potency [8] | Potency [10] | Potency [11] | max response [12] -28.1% | Potency [13] | Potency [14] | Potency [15] | Potency [16] | Potency [17]

CC(=O)OCC(=O)[C@H]1CC[C@H]2[C@@H]3CCC4=CC(=O)CC[C@]4(C)[C@H]3CC[C@]12C
inactive: Potency [1] | Potency [2] | Potency [3] | outcome [18] | activity change, positive = activation [20] -35.1% [at 42.5 µM] | Potency [5] | Potency [7] | Potency [8] | Potency [11] | Potency [13] | Potency [14] | Potency [15] | Potency [16] | Potency [17]
active: Potency [19] 21.1 µM

CCC(C(=O)OCCN(CC)CC)c1ccccc1 (configuration not stated)
inactive: Potency [1] | Potency [2] | Potency [3] | Potency [4] | Potency [5] | Potency [6] | Potency [7] | Potency [8] | Potency [9] | Potency [10] | Potency [11] | Potency [13] | Potency [14] | Potency [15] | Potency [16] | Potency [17]

NC(=O)N(O)[C@@H]1COc2cc(OCc3ccccc3)ccc21
inactive: Potency [1] | Potency [2] | Potency [3] | outcome [18] | Potency [5] | Potency [7] | Potency [8] | Potency [9] | Potency [10] | Potency [11] | Potency [13] | Potency [14] | Potency [15]

OC(CCCN1CCCCC1)(c1ccccc1)c1ccccc1
inactive: Potency [1] | Potency [2] | Potency [3] | Potency [4] | Potency [19] | activity change, positive = activation [20] 2.99% [at 42.5 µM] | Potency [5] | Potency [6] | Potency [7] | Potency [8] | Potency [10] | Potency [11] | max response [12] 0.842% | Potency [13] | Potency [14] | Potency [15] | Potency [16] | Potency [17]

COC(OC)(C(=O)c1ccccc1)c1ccccc1
inactive: Potency [1] | Potency [2] | Potency [3] | outcome [18] | Potency [19] | activity change, positive = activation [20] -3.37% | Potency [5] | Potency [6] | Potency [7] | Potency [8] | Potency [9] | Potency [10] | Potency [11] | Potency [13] | Potency [14] | Potency [15] | Potency [16] | Potency [17]

O=C(CCCCCCC(=O)Nc1ccccc1)NO
inactive: Potency [1] | Potency [3] | outcome [18] | Potency [4] | Potency [9] | Potency [13] | Potency [14] | Potency [16]
active: Potency [2] 1.69 µM | Potency [8] 4.77 µM | Potency [10] 2.68 µM | Potency [12] 2.39 µM | Potency [17] 2.68 µM

CCCCN(CCCC)CCCOC(=O)c1ccc(N)cc1
inactive: Potency [1] | Potency [2] | Potency [3] | Potency [4] | Potency [5] | Potency [6] | Potency [7] | Potency [8] | Potency [9] | Potency [10] | max response [12] -19.3% | Potency [13] | Potency [15] | Potency [16] | Potency [17]

Cc1cc(O)c(C(C)C)cc1Cl
active: Potency [9] 38.9 µM | Potency [14] 24.5 µM | Potency [16] 27.5 µM | Potency [17] 34.7 µM
inactive: Potency [1] | Potency [2] | Potency [3] | outcome [18] | Potency [5] | Potency [6] | Potency [7] | Potency [8] | Potency [10] | Potency [11] | max response [12] -23.1% and 3.73% | Potency [15]

O=C(CCCN1CCC(O)(c2ccc(Br)cc2)CC1)c1ccc(F)cc1
inactive: Potency [1] | Potency [2] | Potency [3] | Potency [4] | Potency [7] | Potency [9] | Potency [11] | Potency [13]
active: Potency [6] 9.52 µM | Potency [10] 9.52 µM | Potency [12] 10.7 µM | Potency [16] 23.9 µM | Potency [17] 23.9 µM

C=CCCCCCCCCCCCCCCCC
inactive: activation [1] -8.53% [at 8.39 µM] | activity change, negative = cytotoxicity [2] 3.26% [at 6.97 µM] | activation (H2AX phosphorylation) [3] -2.87% [at 14 µM] | activity change, negative = cytotoxicity [4] 0.307% [at 14 µM] | activity, negative = inhibition [19] 6.89% [at 8.39 µM] | activity change, positive = activation [20] 3.59% [at 8.39 µM] | activity change, negative = cytotoxicity [5] 0.0094% [at 6.97 µM] | activity change, negative = cytotoxic [6] -11.9% [at 6.97 µM] | cytotoxicity [7] -3.01% [at 6.97 µM] | activity change, negative = cytotoxic [8] 26.4% [at 6.97 µM] | cytotoxicity increase [9] -6.74% [at 6.97 µM] | activity change, negative = cytotoxicity [10] -3.07% [at 6.97 µM] | viability change, negative = cytotoxic [11] -17.7% [at 6.97 µM] | max response [12] -5.15% | activity change [13] -1.9% [at 6.97 µM, active compounds read high] | cytotoxicity increase [14] -18.8% [at 6.97 µM] | activity change, negative = cytotoxic [15] 7.54% [at 6.97 µM] | cytotoxicity [16] -19.1% [at 6.97 µM] | cytotoxicity increase [17] -20.6% [at 6.97 µM]

CCCCCCCCCCCCCCC[C@H](O)[C@@H](N)CO
inactive: Potency [1] | Potency [2] | Potency [3]
active: Potency [4] 49.2 µM | Potency [6] 23.9 µM | Potency [7] 19 µM | Potency [10] 21.3 µM | Potency [12] 26.8 µM | Potency [13] 21.3 µM | Potency [14] 23.9 µM | Potency [15] 26.8 µM | Potency [16] 26.8 µM | Potency [17] 26.8 µM
